Screens: PubChem BioAssay, several laboratories
Rows were chosen to be rich in hits. Some 1.5% of all compounds tested hit in one or more screens of this group.
BCLXL inh: Bcl-xL (human) inhibition. GST-Bcl-xL / FITC-Bim BH3 peptide fluorescence polarization. inhibition, % at 10.9 µM. 0.7% of 320,000 active. AID 2129;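 active = inhibition above the mean of all tested compounds plus 3 SD, cutoff set per campaign, cut at about 30% in these data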;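 note: inhibitors lower millipolarization by displacing the labeled peptide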
Target sequence (Q07817 whole entry, looked up): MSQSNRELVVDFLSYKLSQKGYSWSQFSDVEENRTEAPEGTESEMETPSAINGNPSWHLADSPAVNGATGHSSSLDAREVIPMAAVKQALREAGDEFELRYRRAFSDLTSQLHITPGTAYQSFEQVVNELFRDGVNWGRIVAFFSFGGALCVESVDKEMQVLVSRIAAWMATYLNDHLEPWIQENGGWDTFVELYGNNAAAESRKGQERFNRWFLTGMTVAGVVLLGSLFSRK
eLon inh: E. coli protease La inhibition; purified E. coli Lon protease, fluorescence polarization; inhibition, % at 7.94 µM; P0A9M0; 0.42% of 360,000 active; in the data active = inhibition above about 13%, passing the limit was not always enough
MCL1-BIM inh: MCL1-BIM-BH3 interaction inhibition (human) | Q07820 | AID 2057 | GST-MCL1 / FITC-Bim-BH3 fluorescence polarization | inhibition, % at 10.9 µM | 0.68% of 320,000 active;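 active = inhibition above the mean inhibition of all tested compounds plus 3 SD, set per campaign, cut at about 40% in these data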;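 note: higher means more loss of mP so more displacement of Bim peptide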
Target sequence (Q07820 whole entry, looked up): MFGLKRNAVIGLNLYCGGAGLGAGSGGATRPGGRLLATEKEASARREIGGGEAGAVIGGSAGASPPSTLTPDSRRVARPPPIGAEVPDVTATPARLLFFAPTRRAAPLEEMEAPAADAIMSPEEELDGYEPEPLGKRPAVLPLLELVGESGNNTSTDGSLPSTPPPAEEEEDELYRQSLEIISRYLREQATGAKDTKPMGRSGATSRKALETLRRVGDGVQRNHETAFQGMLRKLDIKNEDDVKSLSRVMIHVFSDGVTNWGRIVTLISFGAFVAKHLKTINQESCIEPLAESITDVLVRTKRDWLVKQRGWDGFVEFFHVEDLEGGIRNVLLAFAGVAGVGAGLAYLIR
MEX-5 binding: C. elegans MEX-5 TCR-2 RNA binding activity | activity score (negative = inhibition of binding), % at 10 µM | Q9XUB2 | MEX-5/FITC-TCR2 RNA binding, fluorescence polarization; stronger effect = lower value | 0.38% of 300,000 active;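 active = inhibition past about -25% in most replicates, and total fluorescence under double the plate's negative control median, limit read from the data; inconclusive = replicates evenly split on the limit, or fluorescence at least double controls; inactive = too little inhibition in most replicates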
EBV gp42 inh: blocks Epstein-Barr virus glycoprotein 42 binding; Q1HVG2; Fluorescence polarization binding assay, mP read-out; inhibition, % (tested at 21.74 µM); 0.42% of 220,000 active; AID 1085; in the data active = inhibition above about 50%
GLD-1 RNA inh: GLD-1-TGE RNA interaction inhibition (C. elegans); purified GLD-1 + fluorescein TGE RNA, fluorescence polarization; Q17339; inhibition, % at 5.96 µM; 0.44% of 320,000 active;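 active = percent inhibition above a per-plate cutoff, the plate mean of test compounds plus 3 SD, cut at about 30% in these data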
E coli Lon conf: E. coli Lon inhibition confirmation | shares compounds with eLon inh | purified E. coli Lon, fluorescence polarization | inhibition, % at 7.94 µM | 31% of 1,400 active; in the data active = inhibition above about 16%
Numbers stand for hits; . = inactive; ? = inconclusive; / = no result shown; + = active, no number.

SMILES | BCLXL inh | eLon inh | MCL1-BIM inh | MEX-5 binding | EBV gp42 inh | GLD-1 RNA inh | E coli Lon conf
Cc1ccc(-n2c(C)cc(C(=O)CN3CCOCC3)c2C)cc1 | . | 18.9 | . | . | . | . | .
Cc1cc2cc(CNC(=O)c3ccc(S(=O)(=O)N4CCCC4)cc3)ccc2n1C | . | 23 | . | . | . | . | .
CCOC(=O)c1[nH]c(C)c(C)c1C | . | 51.0 | . | . | . | . | .
Cc1ccccc1-n1ccnc1SCC(=O)Nc1cccc(S(=O)(=O)NC2=NCCC2)c1 | / | 16.7 | / | / | / | . | .
c1cc(-c2ccoc2)n2ccnc2c1 | / | 73.4 | / | / | / | / | .
C[C@](N)(Cc1ccc(O)c(O)c1)C(=O)O | / | . | / | / | . | / | /
CC1(C)Cc2c(c(-c3ccccc3Cl)[nH]c(=O)c2C#N)CO1 | . | . | . | . | . | . | /
C1=C(c2ccc(-c3ccccc3)cc2)Nc2ncnn2C1c1ccco1 (centres undefined) | / | + | / | / | 149.5 | / | 70.3
CCC(COC(C)=O)Nc1nc2c([nH]1)c(=O)n(C)c(=O)n2C (centres undefined) | . | . | . | . | . | . | /
COC(=O)[C@@H](Cc1c[nH]c2ccccc12)NC(=O)C1CCCN(S(=O)(=O)c2ccc(C)cc2)C1 (some centres undefined) | / | . | / | . | / | / | /
Cc1cc2c(=O)n(C)c(SCC(=O)Nc3cccc(F)c3)nc2s1 | . | . | . | . | / | . | /
COc1ccc(-c2nc3c(C)cc(Br)cn3c2Cc2ccc(C)cc2)cc1OC | / | 28 | / | / | / | / | .
CN(C)NC(=S)Nc1ccc2nc(-c3ccccn3)c(-c3ccccn3)nc2c1 | . | . | . | . | . | . | /
O=C(COC(=O)C1=Cc2ccccc2OC1)NCc1ccc(F)cc1 | / | 31 | / | / | / | / | .
CC1(NC(=O)c2ccccc2)CCN(CCCc2ccccc2)C1=O (centres undefined) | . | . | . | / | / | . | /
CCN(CC)c1ccc(/C=N/NC(=O)c2cc3ccccc3[nH]2)cc1 | . | 16 | . | . | / | . | .
COc1ccc(S(=O)(=O)NCc2ccc3c(c2)cc(C)n3C)cc1 | . | 14.7 | . | . | . | . | .
O=C(O)c1ccc(N2CCCCCC2)c(N2C(=O)c3ccccc3C2=O)c1 | . | . | . | . | . | . | /
O=C(Nc1ccn(CCCNCc2cccc3ccccc23)c(=O)n1)OCc1ccccc1 | / | 13 | / | / | / | / | .
CCOc1ccc(Nc2nc(NCC(=O)O)nc(N)c2[N+](=O)[O-])cc1 | . | 19 | . | . | / | . | .
COc1cccc(CN2CC(C(=O)N(C)Cc3nc4ccc(F)cc4[nH]3)CCC2=O)c1 (centres undefined) | . | 69 | . | . | / | . | .
O=C(NCc1ccccc1)c1cccc(COc2ccc3c(c2)CCC3)c1 | . | . | . | . | . | . | /
COc1ccc(CCN2CC(C(=O)NCCc3ccccc3C(F)(F)F)CCC2=O)cc1 (centres undefined) | . | . | . | . | / | . | /
O=C(O)c1ccc(/C=C2\CCCc3c2nc2ccccc2c3C(=O)O)cc1 | . | . | . | . | / | . | /
COc1ccc(N2CCN(c3cc(C(=O)Nc4cc(OC)c(OC)c(OC)c4)ncn3)CC2)cc1OC | / | 12 | / | / | / | / | .
SMILES | BCLXL inh | eLon inh | MCL1-BIM inh | MEX-5 binding | EBV gp42 inh | GLD-1 RNA inh | E coli Lon conf
COc1cc2[nH]c(=O)n(C3CCCCC3)c(=O)c2cc1OC | . | . | . | . | . | . | /
CC1CCN(C(=O)C2CCN(c3ncnc4c3nc3n4CCCCC3)CC2)CC1 | . | 20 | . | . | / | . | .
Cc1cc2cc(CNC(=O)c3cccs3)ccc2n1C | . | 26.8 | . | . | . | . | .
CCOC(=O)c1c(NC(=O)CSc2nccn2C)sc(C(=O)NC)c1C | . | . | . | . | / | . | /
CCOC(=O)c1c(C)oc2c1c(C=NCCC(=O)O)c(O)c1ccccc12 | . | 15 | . | . | . | . | 30
CCOC(=O)C1=C(C)Nc2ccccc2N/C1=N\S(=O)(=O)c1ccccc1 | / | . | / | / | / | / | /
COc1cccc(C(=O)NCc2ccc3c(c2)cc(C)n3C)c1 | . | 31.0 | . | . | . | . | .
COc1cccc(/C=N/N2CCOCC2)c1O | . | . | . | . | . | . | /
CCCCc1ncc(CN2CCC(n3nccc3NC(=O)c3ccccc3Cl)CC2)[nH]1 | . | 19 | . | . | / | . | .
O=C(/C=C/c1ccc(S(=O)(=O)N2CCOCC2)cc1)NCc1ccccc1 | . | . | . | . | . | . | /
CC(C)(C)c1ccc(/C=N/NC(=O)C[n+]2ccccc2)cc1 | . | . | . | . | / | . | /
CC(NC(=O)COC(=O)C12CC3CC(CC(Br)(C3)C1)C2)c1ccccc1 (centres undefined) | / | 26 | / | / | / | . | .
CC(=O)C1=C(O)C(=CC=Cc2ccccc2)OC1=O | / | . | / | / | / | / | /
NS(=O)(=O)c1ccc(CNC(=O)c2cc(-c3cccnc3)nc3ccc(Cl)cc23)cc1 | . | . | . | . | / | . | /
Cc1[nH]c2ccc3c(ncn3CCC#N)c2c1C | . | 29.3 | . | . | . | . | .
COc1cccc(OC)c1OCc1cc(C2C3CCCC=C3C(C#N)=C(N)C2(C#N)C#N)c(C)cc1C (centres undefined) | . | . | . | . | . | . | /
N#Cc1ccccc1CN1C(=O)NC2(CCCCCC2)C1=O | . | . | . | . | / | . | /
O=C(NC1=NCCS1)c1cc(-c2ccc(F)cc2)nc2ccccc12 | . | . | . | . | . | . | /
O=C(NC(=S)Nc1ccc([N+](=O)[O-])cc1O)C1CCCCC1 | . | 16 | . | . | / | . | .
Cc1cc(Br)cn2c(Cc3cccc(F)c3)c(-c3ccc(F)cc3)nc12 | / | . | / | / | / | / | /
O=C(CC12CC3CC(CC(C3)C1)C2)N1CCN(S(=O)(=O)c2cccs2)CC1 | . | . | . | . | . | . | /
CC(=O)c1c(C)[nH]c(C(=O)OCC(=O)N(Cc2ccccc2)C(C)(C)C)c1C | / | 71 | / | / | / | / | .
COc1cccc(/C=C/C(=O)OCC(=O)N2c3ccccc3CC2C)c1OC (centres undefined) | / | . | / | / | / | / | /
CCCn1c(C(C)Nc2nc(C)cs2)nc2cc(Cl)c(Cl)cc21 (centres undefined) | . | 116 | . | . | / | . | .
CC(=O)c1ccc(NC(=O)Cn2cnc(S(=O)(=O)N3CCc4ccccc43)c2)cc1 | . | . | . | . | / | . | /
Brc1ccc(C2=CC(c3cccs3)n3ncnc3N2)cc1 (centres undefined) | 167.9 | 141.4 | + | -51.0 | 161.3 | 150.8 | 161.3
O=C1COc2ccc(C(=O)COc3ccc(Cl)cc3Br)cc2N1 | . | . | . | . | / | . | /
Cc1cc(Br)cn2c(Cc3ccsc3)c(C3CCCCC3)nc12 | / | 50 | / | / | / | / | 53
O=C(Nc1cccc(O)c1)C1CCCN1C(=O)OCc1ccccc1 (centres undefined) | . | 18 | . | . | . | . | .
